From PubChem BioAssay (NCI)
The panel holds about 83,000 compounds, 20% with a hit somewhere; the sample as a whole holds those more often.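 Single-concentration screen, 48 h exposure, 96-well plates. Endpoint: percent growth. Below 10 = active.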 Activity calls are given as the source filed them.

What was measured:
Experiment in all cases: NCI-60 one-dose screen, 48 h (100 = growth as untreated, 0 = no growth, -100 = all killed)
Settings in all cases: 10 µM unless noted
NCI-H23 lung = system: NCI-H23 lung
NCI-H226 lung = system: NCI-H226 lung
NCI-H322M lung = system: NCI-H322M lung
HOP-62 NSCLC = system: HOP-62 NSCLC
NCI-H460 lung = system: NCI-H460 lung
HOP-92 NSCLC = system: HOP-92 NSCLC
NCI-H522 lung = system: NCI-H522 lung
A549/ATCC NSCLC = system: A549/ATCC NSCLC
786-0 renal = system: 786-0 renal
COLO 205 colon = system: COLO 205 colon
DU-145 prostate = system: DU-145 prostate
K-562 leukemia = system: K-562 leukemia
MALME-3M melanoma = system: MALME-3M melanoma
MDA-MB-231 breast = system: MDA-MB-231 breast
RXF 393 renal = system: RXF 393 renal
SF-268 CNS = system: SF-268 CNS
SF-295 CNS = system: SF-295 CNS
SF-539 CNS = system: SF-539 CNS
UACC-257 melanoma = system: UACC-257 melanoma
M14 melanoma = system: M14 melanoma

Measured: growth

O=c1cc(-c2ccccc2)nc(SCc2nc3cc(Cl)c(Cl)cc3[nH]2)[nH]1
inactive: NCI-H23 lung 90.9% | NCI-H226 lung 101% | NCI-H322M lung 90.7% | HOP-62 NSCLC 93.2% | NCI-H460 lung 111% | HOP-92 NSCLC 104% | NCI-H522 lung 85.3% | A549/ATCC NSCLC 114% | 786-0 renal 96.7% | COLO 205 colon 108% | DU-145 prostate 106% | K-562 leukemia 88.8% | MALME-3M melanoma 103% | MDA-MB-231 breast 102% | RXF 393 renal 107% | SF-268 CNS 101% | SF-295 CNS 102% | SF-539 CNS 94.3% | UACC-257 melanoma 103% | M14 melanoma 104%

COC1C(O)CC(OC2CC(OC3CC(O[C@@H]4C(=O)c5c(cc6cc(OC7CC(OC8CC(O)C(O)C(C)O8)C(O)C(C)O7)c(C)c(O)c6c5O)CC4[C@H](OC)C(=O)O)OC(C)C3O)OC(C)C2O)OC1C (stereo not given in full)
inactive: NCI-H322M lung 14.5% | NCI-H460 lung 13.5% | HOP-92 NSCLC 20.4% | 786-0 renal 34.7% | COLO 205 colon 14.7% | DU-145 prostate 22.3% | K-562 leukemia 21.2% | MALME-3M melanoma 13.9% | MDA-MB-231 breast 48.4% | SF-268 CNS 28.4% | SF-295 CNS 10.9% | M14 melanoma 35.4%
active: NCI-H23 lung 6.6% | NCI-H226 lung -36.1% | HOP-62 NSCLC 1.26% | NCI-H522 lung -13.7% | A549/ATCC NSCLC 8.44% | RXF 393 renal -45.7% | SF-539 CNS 5.86% | UACC-257 melanoma -8.56%

Nc1c(Cl)cc(/C=C2\C=Cc3ccccc32)cc1Cl
inactive: NCI-H23 lung 97.4% | NCI-H226 lung 98.7% | NCI-H322M lung 106% | HOP-62 NSCLC 102% | NCI-H460 lung 112% | HOP-92 NSCLC 99.6% | NCI-H522 lung 93.1% | A549/ATCC NSCLC 92.7% | 786-0 renal 102% | COLO 205 colon 102% | DU-145 prostate 97.8% | K-562 leukemia 100% | MALME-3M melanoma 119% | MDA-MB-231 breast 113% | RXF 393 renal 103% | SF-268 CNS 105% | SF-295 CNS 115% | SF-539 CNS 97.5% | UACC-257 melanoma 98.3% | M14 melanoma 105%

CCOC(=O)C1=C(CC(O)c2ccc(OC)cc2OC)NC(=O)NC1c1ccccc1 (stereo not given)
inactive: NCI-H23 lung 103% | NCI-H226 lung 100% | NCI-H322M lung 104% | HOP-62 NSCLC 97.8% | NCI-H460 lung 113% | HOP-92 NSCLC 82.5% | NCI-H522 lung 98.5% | A549/ATCC NSCLC 107% | 786-0 renal 102% | COLO 205 colon 126% | DU-145 prostate 110% | K-562 leukemia 56.1% | MALME-3M melanoma 93.8% | MDA-MB-231 breast 99.4% | RXF 393 renal 120% | SF-268 CNS 109% | SF-295 CNS 109% | SF-539 CNS 95.1% | UACC-257 melanoma 102% | M14 melanoma 109%

CCCCCCCCCCOC(=O)c1nn(C(C)=O)c2cc(C)c(C)cc12
inactive: NCI-H23 lung 96.3% | NCI-H226 lung 87.8% | NCI-H322M lung 107% | HOP-62 NSCLC 94.5% | NCI-H460 lung 101% | HOP-92 NSCLC 68.5% | NCI-H522 lung 75.1% | A549/ATCC NSCLC 83.8% | 786-0 renal 94.6% | COLO 205 colon 102% | DU-145 prostate 106% | K-562 leukemia 95.2% | MALME-3M melanoma 104% | MDA-MB-231 breast 105% | RXF 393 renal 104% | SF-268 CNS 102% | SF-295 CNS 96% | SF-539 CNS 97.6% | UACC-257 melanoma 96.3% | M14 melanoma 90.7%

COc1ccc(-c2cc(C(=O)N3N=C(c4ccc(N)cc4)CC3c3ccc(Cl)cc3)c3ccccc3n2)cc1 (stereo not given)
active: NCI-H522 lung -3.25% | COLO 205 colon 2.76% | K-562 leukemia 7.4% | SF-539 CNS 5.56% | M14 melanoma 9.68%
inactive: NCI-H23 lung 48.1% | NCI-H226 lung 76.5% | NCI-H322M lung 52.4% | HOP-62 NSCLC 36.3% | NCI-H460 lung 12.8% | HOP-92 NSCLC 45.4% | A549/ATCC NSCLC 16.9% | 786-0 renal 25.4% | DU-145 prostate 13.9% | MALME-3M melanoma 79% | MDA-MB-231 breast 44.2% | RXF 393 renal 21.6% | SF-268 CNS 35% | SF-295 CNS 21.6% | UACC-257 melanoma 55.2%

O=C(O)CCCCCCCCCCN1C(=O)/C(=C2/C(=O)N(CC(=O)O)c3ccc(Br)cc32)SC1=S
inactive: NCI-H23 lung 92.8% | NCI-H226 lung 98.1% | NCI-H322M lung 97% | HOP-62 NSCLC 102% | NCI-H460 lung 105% | HOP-92 NSCLC 80.7% | NCI-H522 lung 90.1% | A549/ATCC NSCLC 92% | 786-0 renal 54.7% | COLO 205 colon 110% | DU-145 prostate 106% | K-562 leukemia 69.6% | MALME-3M melanoma 96.9% | MDA-MB-231 breast 92.3% | RXF 393 renal 113% | SF-268 CNS 96.9% | SF-295 CNS 103% | SF-539 CNS 104% | UACC-257 melanoma 97.9% | M14 melanoma 96.3%
